High-throughput results: PubChem, Broad Institute
IDE exosite FP: insulin-degrading enzyme (human) exo-site inhibition | z-score at 20 µM | P14735 | purified IDE, FL-6b probe fluorescence polarization; active compounds read low | actives 6.3% (n = 17,000);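 active means z-score of -3 or lower, meaning strong loss of probe binding signal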;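 further: His-tagged human IDE residues 42-1019 made in E. coli with 30 nM FL-6b probe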
Target sequence (P14735 42-1019 limits assumed): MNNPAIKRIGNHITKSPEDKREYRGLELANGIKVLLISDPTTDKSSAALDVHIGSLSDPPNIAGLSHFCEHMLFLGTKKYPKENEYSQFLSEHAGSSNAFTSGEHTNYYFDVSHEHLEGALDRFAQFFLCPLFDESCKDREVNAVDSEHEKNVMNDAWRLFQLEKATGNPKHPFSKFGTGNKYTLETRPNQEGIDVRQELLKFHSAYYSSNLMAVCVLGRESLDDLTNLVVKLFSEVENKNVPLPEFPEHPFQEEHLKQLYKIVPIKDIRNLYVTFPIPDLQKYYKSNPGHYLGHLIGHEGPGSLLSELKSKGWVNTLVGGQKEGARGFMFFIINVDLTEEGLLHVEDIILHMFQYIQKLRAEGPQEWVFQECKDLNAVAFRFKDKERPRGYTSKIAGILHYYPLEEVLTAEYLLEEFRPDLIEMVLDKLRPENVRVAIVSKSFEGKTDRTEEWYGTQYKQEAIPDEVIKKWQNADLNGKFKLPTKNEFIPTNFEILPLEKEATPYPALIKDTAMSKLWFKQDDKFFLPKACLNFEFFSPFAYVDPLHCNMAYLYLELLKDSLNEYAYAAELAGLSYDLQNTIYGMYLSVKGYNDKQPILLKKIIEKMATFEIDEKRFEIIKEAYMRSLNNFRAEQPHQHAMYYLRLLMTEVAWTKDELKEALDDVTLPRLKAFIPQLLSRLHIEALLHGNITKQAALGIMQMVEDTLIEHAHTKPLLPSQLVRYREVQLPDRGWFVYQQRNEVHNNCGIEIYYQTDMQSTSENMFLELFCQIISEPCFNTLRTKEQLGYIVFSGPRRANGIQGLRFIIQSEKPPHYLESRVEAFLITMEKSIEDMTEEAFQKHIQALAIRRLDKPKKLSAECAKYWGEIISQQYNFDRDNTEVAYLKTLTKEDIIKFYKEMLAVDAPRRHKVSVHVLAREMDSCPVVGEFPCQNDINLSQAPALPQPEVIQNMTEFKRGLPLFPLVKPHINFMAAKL
Of the large screens only hits and unclear results are named; the others gave an inactive call. This excerpt belongs to a sample that is enriched for hits.

COc1cccc(-c2ccc([C@@H]3[C@H](CO)N4CCCCN(S(=O)(=O)c5cccs5)C[C@@H]34)cc2)c1	IDE exosite FP -6.05
COCC#Cc1ccc([C@@H]2[C@H](CO)N3CCCCN(S(=O)(=O)c4ccccc4C)C[C@@H]23)cc1	IDE exosite FP -3.1
O=C(Nc1ccccc1)N1CCCCN2[C@@H](CO)[C@@H](c3ccc(-c4ccncc4)cc3)[C@@H]2C1	none
COc1ccc(-c2ccc([C@H]3[C@@H](CO)N4C(=O)CN(C(=O)NC(C)C)C[C@@H]34)cc2)cc1	none
COc1ccccc1-c1ccc([C@@H]2[C@H](C#N)N(C(=O)CN(C)C)[C@H]2CO)cc1	IDE exosite FP -5.05
O=C(C1CCC1)N1C[C@@H]2N[C@H](C1)C2c1ccc(/C=C/c2ccccc2)cc1 (some centres not stated)	none
O=C(c1ccc(F)cc1)N1CC(=O)N2[C@H](C1)[C@@H](c1ccc(-c3cccnc3)cc1)[C@@H]2CO	none
O=C(C1CCCCC1)N1CC(=O)N2[C@@H](CO)[C@@H](c3ccc(-c4ccccc4F)cc3)[C@@H]2C1	none
O=C(CC1CC1)N1CC(=O)N2[C@H](CO)[C@H](c3ccc(C#Cc4ccccc4)cc3)[C@H]2C1	IDE exosite FP -16
O=C(Nc1ccc2c(c1)[C@H]1C[C@@H](CC(=O)N3CCc4ccccc4C3)O[C@@H](CO)[C@H]1O2)c1ccc2c(c1)OCO2	none
O=C(Nc1ccccc1F)N1CC(=O)N2[C@H](C1)[C@@H](c1ccc(C#Cc3ccc(F)cc3)cc1)[C@@H]2CO	none
C(=C\c1ccc(C2[C@@H]3CN(Cc4cocn4)C[C@H]2N3)cc1)/c1ccccc1 (some centres not stated)	none
O=C1CN(S(=O)(=O)c2ccccc2)C[C@H]2[C@@H](c3ccc(C#Cc4ccccc4)cc3)[C@@H](CO)N12	none
CCCC#Cc1ccc([C@H]2[C@H](CO)N3CCCCN(Cc4ccncc4)C[C@@H]23)cc1	none
C[C@@H]1CC=CC[C@@H](c2ccccc2)NC(=O)[C@@H](C)N(C)C(=O)c2ccccc2O1 (mixture of isomers)	none
COc1ccc(-c2ccc([C@@H]3[C@H](CO)N4C(=O)CNC[C@@H]34)cc2)cc1	none
COCC(=O)N1CC2(C1)CN(Cc1ccccc1F)[C@H](CO)c1[nH]c3cc(OC)ccc3c12	none
CN(C)CC(=O)N1CCCCN2[C@H](CO)[C@H](c3ccc(/C=C/c4ccccc4)cc3)[C@H]2C1	IDE exosite FP -11
CCCC#Cc1ccc([C@H]2[C@@H](CO)N3C(=O)CN(C(=O)c4ccccc4)C[C@H]23)cc1	none
C/C=C/c1ccc([C@H]2[C@@H](CO)N(S(C)(=O)=O)[C@@H]2CN(CC)C(=O)CC)cc1	none
CO[C@H]1CC[C@H]2CCN(C)C(=O)[C@@H](C)N(C)C(=O)c3cccc(C#N)c3OC[C@@H]1O2	none
CCCC#Cc1ccc([C@@H]2[C@@H](CO)N3C(=O)CN(S(=O)(=O)c4ccccc4C)C[C@H]23)cc1	none
O=C(CN1CCOCC1)N1CCCCN2[C@H](CO)[C@@H](c3ccc(Br)cc3)[C@H]2C1	none
Cn1cnc(S(=O)(=O)N2CCCCN3[C@H](C2)[C@H](c2ccc(C4=CCCCC4)cc2)[C@@H]3CO)c1	none
COc1ccc(-c2ccc([C@@H]3[C@H](C#N)N(C(=O)c4cccnc4)[C@H]3CO)cc2)cc1	none
Cc1ccccc1-c1ccc([C@H]2[C@H](CO)N3CCCCN(C(=O)CN4CCOCC4)C[C@@H]23)cc1	IDE exosite FP -3.7
Cc1ccccc1S(=O)(=O)N1[C@H](CO)[C@@H](c2ccc(-c3ccc(F)cc3)cc2)[C@@H]1C#N	none
CC(=O)N1[C@H](CO)[C@H](c2ccc(-c3cncnc3)cc2)[C@@H]1CN(C)C(=O)C1CC1	none
O=C(c1ccccn1)N1CC(=O)N2[C@H](CO)[C@H](c3ccc(C#Cc4ccccc4)cc3)[C@H]2C1	IDE exosite FP -14
COCC(=O)N1CCCCN2[C@H](CO)[C@@H](c3ccc(-c4ccc(C)cc4)cc3)[C@@H]2C1	none
O=C(C[C@@H]1CC[C@H]2[C@@H](COC[C@@H](O)CN2Cc2nccs2)O1)NCc1ccccc1Cl	none
CO[C@@H]1CC[C@@H]2CCN(C)C(=O)CCCN(C)C(=O)c3cc(C#N)ccc3OC[C@@H]1O2	none
CO[C@@H]1CC[C@@H]2CCN(C)C(=O)[C@@H](C)CN(C)C(=O)c3cc(C#N)ccc3OC[C@H]1O2	none
COc1ccc(-c2ccc([C@@H]3[C@@H](C#N)N(C(=O)CN(C)C)[C@@H]3CO)cc2)cc1	none
O=C(c1ccccc1F)N1CC(=O)N2[C@@H](CO)[C@H](c3ccc(-c4ccccc4)cc3)[C@@H]2C1	none
O=C(CN1CCOCC1)N1CCCCN2[C@H](C1)[C@@H](c1ccc(C#Cc3ccccc3F)cc1)[C@@H]2CO	IDE exosite FP -5
O=S(=O)(c1cccs1)N1CCCCN2[C@H](C1)[C@H](c1ccc(/C=C/c3ccccc3)cc1)[C@@H]2CO	none
O=C(C1CCOCC1)N1CC(=O)N2[C@H](CO)[C@@H](c3ccc(-c4ccccc4F)cc3)[C@@H]2C1	IDE exosite FP -4.8
O=C1CN(S(=O)(=O)Cc2ccccc2)C[C@@H]2[C@@H](c3ccc(C#CC4CC4)cc3)[C@H](CO)N12	none
O=C(c1cccnc1)N1CC(=O)N2[C@H](C1)[C@H](c1ccc(-c3ccc(F)cc3)cc1)[C@@H]2CO	none
CCCNC(=O)N1CC(=O)N2[C@H](CO)[C@@H](c3ccc(-c4ccc(C)cc4)cc3)[C@H]2C1	IDE exosite FP -3.1
COc1cccc(C#Cc2ccc([C@H]3[C@@H](CO)N4C(=O)CN(S(=O)(=O)c5ccccc5C)C[C@H]34)cc2)c1	none
CCCC#Cc1ccc([C@H]2[C@@H](CO)N3C(=O)CN(C(=O)Nc4ccccc4)C[C@H]23)cc1	none
Cc1ccccc1-c1ccc([C@H]2[C@H](CO)N3CCCCN(S(C)(=O)=O)C[C@@H]23)cc1	IDE exosite FP -4.6
C[C@H]1CN([C@@H](C)CO)C(=O)c2c(c3ccccc3n2C)-c2ccccc2CO[C@@H]1CN(C)C(=O)Nc1ccccc1C(F)(F)F	none
O=S(=O)(c1ccccc1)N1CC2(C1)[C@H](c1ccccc1)[C@H](CO)N2CCC(F)(F)F	none
CCCN1C[C@H](C)[C@H](OC)CN(C)C(=O)c2cc(NC(=O)C3CCC3)ccc2OC[C@H]1C	none
CCCC#Cc1cnc2c(c1)C(=O)N([C@@H](C)CO)C[C@H](C)[C@H](CN(C)C(=O)Nc1cc(F)ccc1F)O2	none
O=C(C1CC1)N1CC(=O)N2[C@H](CO)[C@H](c3ccc(-c4ccccc4F)cc3)[C@H]2C1	IDE exosite FP -7.9
O=S(=O)(Cc1ccccc1)N1CCCCN2[C@H](C1)[C@H](c1ccc(-c3ccccc3)cc1)[C@@H]2CO	none
CS(=O)(=O)N1[C@H](CO)[C@@H](c2ccc(-c3ccccc3F)cc2)[C@@H]1C#N	IDE exosite FP -3.1
COc1ccccc1-c1ccccc1[C@H]1[C@@H](CO)N(C(=O)C2CC2)[C@H]1C#N	none
O=C(Cc1ccccn1)N1CC(=O)N2[C@H](CO)[C@@H](c3ccc(C#CCC4CCCC4)cc3)[C@@H]2C1	none
O=C(C1CC1)N1CC(=O)N2[C@H](C1)[C@H](c1ccc(-c3cccnc3)cc1)[C@@H]2CO	none
CN(C)CC(=O)N1CC2(C1)[C@@H](c1ccccc1)[C@@H](CO)N2C(=O)C1CC1	none
CC(C)CC#Cc1ccc([C@@H]2[C@@H](CO)N3C(=O)CN(C(=O)NC(C)C)C[C@H]23)cc1	none
Cc1ccccc1-c1ccc(C2[C@H]3CNC[C@@H]2N3Cc2ccc3c(c2)OCO3)cc1 (some centres not stated)	none
CN(C)CC(=O)N1CCCCN2[C@@H](CO)[C@@H](c3ccc(/C=C/c4ccccc4)cc3)[C@@H]2C1	IDE exosite FP -12
